# Where “and” joins values, the source holds several entries; their conditions need not be identical. Equal values may be shown once. Hit rate of the full screen: of about 16,000 compounds, about 5,800 (36%) were called active. Roughly 23% stayed inconclusive and do not appear here. Calls follow the shape of the dose curve; as a rule, active = well fitted curve in the direction sought with a large enough effect; inconclusive = small, poorly fitted or top-dose-only effect, or effect the other way; inactive = no such curve, though single readings can be large or run the other way. Some of the results follow. Where a structure was tested more than once in an assay, its records may differ in their call.
# Molecular target: Cytochrome P450 2C19 (Homo sapiens) (UniProt P33261)
# Experiment: Cytochrome panel assay with activity outcomes
# Details: recombinant CYP, pro-luciferin dealkylation, luminescence, p450-cyp2c19; series mostly up to 57.1 µM; activity, negative = inhibition: at the top concentration
# Procedure: The P450 gene superfamily is involved in the metabolism and clearance of xenobiotics. This assay used various human CYP P450 isozymes to measure the dealkylation of various pro-luciferin substrates to luciferin. The luciferin is then measured by luminescence after the addition of a luciferase detection reagent. Pro-luciferin substrate concentration in the assay was equal to its KM for its CYP P450 isozyme. Inhibitors and some substrates limit the production of luciferin, and decrease measured luminescence.
# NCGC Assay Protocol Summary:
# 1, Reagent, 2 uL, Isozyme and Pro-Luciferin
# 2, Library compounds, 23 nl, 40 uM to 0.24 nM dilution series
# 3, Controls, 23 nl, Isozyme specific inhibitor
# 4, Reagent, 2 uL, NADPH regeneration solution
# 5, Incubation time, 60 min, Isozyme specific temperature
# 6, Reagent, 4ul, Detection reagent
# 7, Incubation time, 20 min, Isozyme specific temperature
# 8, Detection, 1 sec, ViewLux luminescent read
# The luciferase-based P450-GloTM Screening Systems were obtained from Promega (Madison, WI) for CYP 1A2 (V9770), CYP 2C9 (V9790), CYP2 C19 (V9880), CYP 2D6 (V9890), and CYP 3A4 Luciferin-PPXE (V9910) and were adapted for 1,536-well microplates and an automated protocol. The control compounds furafylline for 1A2 (F124), sulfaphenazole for CYP 2C9 (S0758), ketoconazole for CYP 2C19 (K1003), quinidine for 2D6 (Q3625), and ketoconazole for 3A4 (K1003) were purchased from Sigma Aldrich (St. Louis, MO). Recombinant P450 enzymes were obtained from baculovirus constructs expressed in insect cells (BD/Gentest).
# Medium-binding white solid Kalypsys plates used. Mixtures kept on ice. 1A2: 10 nM 1A2, 100 uM Luc-ME, 100 mM KPO4; 2C9: 10 nM 2C9, 100 uM Luc-H, 25 mM KPO4; 2C19: 5 nM 2C19, 10 uM Luc-H EGE, 50 mM KPO4; 2D6: 5 nM 2D6, 30 uM Luc-ME EGE, 100 mM KPO4; 3A4: 10 nM, 25 uM Luc-PPXE. All amounts are reflected in their final concentration, working concentration is 2x.
# NADPH regeneration solution: 1.3 mM NADP+, 3.3 mM glucose-6-phosphate, 3.3 mM MgCl2, 0.4 U/mL glucose-6-phosphate dehydrogenase for all isozymes, 200 mM KPO4 for 3A4. Mixture prepared at RT but kept on ice during automated run.
# RT incubation in auxilliary plate hotel for 1A2, 2D6, and 3A4; 37C for 2C9 and 2C19.
# Keywords: P450, CYP1A2, CYP2C19, CYP2C9, CYP2D6, CYP3A4, Luciferase, MLSMR, MLSCN, NIH Roadmap, qHTS, NCGC
# % is scaled to controls: 0 for no effect and ±100 for the full control effect.
# Cytochrome P450 2C19 (Homo sapiens), sequence (P33261 whole entry, looked up): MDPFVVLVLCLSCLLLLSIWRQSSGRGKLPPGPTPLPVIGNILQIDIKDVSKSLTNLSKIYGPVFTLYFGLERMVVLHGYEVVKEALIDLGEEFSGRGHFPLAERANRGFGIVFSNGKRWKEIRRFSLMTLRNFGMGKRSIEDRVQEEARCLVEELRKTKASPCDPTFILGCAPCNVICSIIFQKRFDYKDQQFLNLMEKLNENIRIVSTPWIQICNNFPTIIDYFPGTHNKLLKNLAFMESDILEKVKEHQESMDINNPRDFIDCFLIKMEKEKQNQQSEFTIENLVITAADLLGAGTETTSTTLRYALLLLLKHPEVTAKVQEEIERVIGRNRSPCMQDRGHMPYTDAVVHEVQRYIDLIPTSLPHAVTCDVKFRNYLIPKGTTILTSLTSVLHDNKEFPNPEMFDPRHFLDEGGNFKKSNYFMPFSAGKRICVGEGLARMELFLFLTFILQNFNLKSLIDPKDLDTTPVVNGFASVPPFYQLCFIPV
SMILES,"activity, negative = inhibition",AC50
N#C/C(=C\c1ccc(O)c(O)c1)C(=O)NCCCNC(=O)/C(C#N)=C/c1ccc(O)c(O)c1,-18.8% (inactive),
CC(C)NC(=O)N1CCCC2(CCN(C(=O)Oc3ccccc3)CC2)C1,-29% (inactive),
NS(=O)(=O)c1cc([C@@]2(O)NC(=O)c3ccccc32)ccc1Cl,1.58% [at 25.6 µM] (inactive),
NCc1cc(=O)[nH]o1,-23.7% (inactive),
O=C(O)c1cc[c]([Hg][S]c2ncnc3nc[nH]c23)cc1,,0.631 µM (active)
COc1ccc2c(c1O)-c1c(OC)c(OC)cc3c1[C@H](C2)N(C)CC3,-24.7% [at 25.6 µM] (inactive),
N#Cc1ccc(CN2CCCC3(CCN(C(=O)Oc4ccccc4)CC3)C2)cc1,22.4% (inactive),
CCCN1CCc2cccc3c2[C@@H]1Cc1ccc(O)c(O)c1-3,7.56% (inactive),
O=C(Oc1ccccc1)N1CCC2(CCCN(Cc3nccs3)C2)CC1,22.6% (inactive),
Oc1cccc2cccnc12,31.2% [at 11.4 µM] (inactive),
N[C@H](CP(=O)(O)O)C(=O)O,27% (inactive),
NS(=O)(=O)c1ccc(-c2ccc([As](=O)(O)O)cc2)cc1,24.2% [at 11.4 µM] (inactive),
CC1=C(CC[C@H](C)CO)O[C@@H]2C[C@@H]3[C@H]4CC[C@H]5C[C@@H](O)CC[C@]5(C)[C@@H]4CC(=O)[C@@]3(C)[C@@H]12,-3.33% [at 11.4 µM] (inactive),
CC(C)(c1ccc(OC[C@@H]2CO2)cc1)c1ccc(OC[C@H]2CO2)cc1,21.1% (inactive),
CCCN(C/C=C\I)[C@@H]1CCc2ccc(O)cc2C1,,1 µM (active)
CN1[C@@H](CC(=O)c2ccccc2)CCC[C@@H]1C[C@@H](O)c1ccccc1,1.66% [at 25.6 µM] (inactive),
O=C(O)C(C(=O)O)P(=S)(S)c1ccccc1 (centres undefined),23.5% [at 11.4 µM] (inactive),
COC(=O)[C@@H]1c2cc3c(c(O)c2[C@@H](O)C[C@]1(C)O)C(=O)c1c(O)cc2c(c1C3=O)O[C@H]1O[C@@]2(C)[C@@H](O)[C@H](N(C)C)[C@H]1O,-43.8% [at 11.4 µM] (inactive),
Nc1nc(N)c(N=Nc2ccc([As](=O)(O)O)c(O)c2)c(N)n1,31% [at 11.4 µM] (inactive),
c1cc(CN2CC3(CCNCC3)C2)ccn1,-40.1% (inactive),
CC(C)c1ccc(C(O)(C(=O)O)c2ccc(C(C)C)cc2)cc1,21.5% [at 11.4 µM] (inactive),
CC[C@@]1(O)C(=O)OCc2c1cc1n(c2=O)Cc2cc3ccccc3nc2-1,,inactive and 20 µM (active)

SMILES,"activity, negative = inhibition",AC50
COC(=O)[C@@H]1[C@@H]2C[C@H]3c4[nH]c5cc(OC)ccc5c4CCN3C[C@@H]2C[C@H](OC(=O)/C=C\c2cc(OC)c(OC)c(OC)c2)[C@H]1OC,9.48% [at 25.6 µM] (inactive),
CC(=O)O/C(=C1/C[C@H]2[C@@H]3CC=C4C[C@@H](OC(C)=O)CC[C@]4(C)[C@@H]3CC[C@]2(C)C1=O)C(F)(F)F,10.6% [at 11.4 µM] (inactive),
O=P(O)(O)CCP(=O)(O)O,13.6% [at 11.4 µM] (inactive),
CC(=O)O[C@H]1C[C@@H](O[C@@H]2[C@H](C)O[C@H](O[C@@H]3[C@H](C)O[C@H](O[C@@H]4CC[C@@]5(C)[C@@H](CC[C@]6(C)[C@]5(C)C[C@H](O)[C@]5(C)[C@@H](C7=CC(=O)OC7)CC[C@@]56O)C4)C[C@@H]3O)C[C@@H]2O)O[C@@H](C)[C@H]1O[C@H]1O[C@@H](CO)[C@@H](O)[C@@H](O)[C@@H]1O,15.7% [at 25.6 µM] (inactive),
O=[N+]([O-])c1cc(-c2ccc([As](=O)(O)O)cc2)ccc1[As](=O)(O)O,22.9% [at 11.4 µM] (inactive),
CN1[C@@H]2CC[C@H]1CC(OC(=O)c1cc(Cl)cc(Cl)c1)C2 (some centres undefined),-36.3% (inactive),
COc1cc2c(cc1O)C[C@H]1c3c(cc(O)c(OC)c3-2)CCN1C,-10.6% [at 25.6 µM] (inactive),
CC(C)Oc1cc(-n2c(=S)[nH]c3ccccc3c2=O)c(Cl)cc1Cl,,0.224 µM (active)
CN(CCc1ccc(Cl)c(Cl)c1)[C@H]1CCCC[C@H]1N1CCCC1,,15.8 µM (active)
COc1ccc2c(c1)CCC1C2CC[C@]2(C)[C@H](NCCCCCCN3C(=O)C=CC3=O)CC[C@@H]12 (some centres undefined),33.9% (inactive),
CC1=NN(c2ccccc2)C(=O)[C@@H]1N=Nc1ccc([As](=O)(O)O)c(O)c1,22.8% [at 11.4 µM] (inactive),
CC1=C2C(=O)[C@@H]3[C@@H](CC=C4C[C@@H](O)CC[C@@]43C)[C@H]2CC[C@@]12O[C@H]1C[C@H](C)CN[C@H]1[C@@H]2C,15.9% [at 11.4 µM] (inactive),
N[C@H](CCC(=O)N[C@H](CSN=O)C(=O)NCC(=O)O)C(=O)O,,1.58 µM (active)
O=c1cc(-c2ccc(O)cc2)oc2c([C@H]3O[C@@H](CO)[C@@H](O)[C@@H](O)[C@@H]3O)c(O)cc(O)c12,7.98% [at 25.6 µM] (inactive),
CN1CCN(c2ccc([N+](=O)[O-])c3[nH]o[n+](=O)c23)CC1,-37.2% [at 11.4 µM] (inactive),
Cc1nc(N)sc1CCN,-29.1% (inactive),
CN1CCc2cc3c(cc2[C@@H]1[C@@H]1OC(=O)c2c1ccc1c2OCO1)OCO3,,0.0501 µM (active)
CC1(C)CCC(C)(C)c2c1ccc(O)c2Cc1c(O)ccc2c1C(C)(C)CCC2(C)C,-38.9% [at 11.4 µM] (inactive),
C1C[C@@H]2CN(CCCN3CCOCC3)[C@@H](C1)O2,-1.65% [at 11.4 µM] (inactive),
CNC[C@H](O)c1ccc(O)c(OC)c1,19.3% [at 25.6 µM] (inactive),
O=c1ccc2[nH]cc(C3=CCNCC3)c2[nH]1,,0.126 µM (active)
Nc1ncnc2c1ncn2[C@@H]1O[C@@H](COP(=O)(O)CP(=O)(O)OP(=O)(O)O)[C@H](O)[C@@H]1O,0.925% (inactive),
